Assay results as given in PubChem BioAssay AID1159580 (chemical genetic matrix, 2015).
Out of some 5,500 compounds screened, about 2,000 (36%) were called active. Not shown: some 18% with an inconclusive outcome. No stated cut-off is given here; in the data, active means normalized growth mostly below about 0.91 (no sharp cut-off); inconclusive means no clear call, values can overlap the other calls; inactive means mostly above about 0.92. This is one part of the list.

Assay: chemical genetic growth profiling, strain panel (AID 1159580);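 further: tested at 20 µM; growth read once vehicle control cultures reached saturation at 30 °C; 1 = growth at the plate median or of vehicle wells; lower values mean less growth of the strain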
Settings: growth OD
[1] = S. cerevisiae deletion strains, locus YAL013W, strain DEP1, hits give low values
[2] = S. cerevisiae deletion strains, locus YBR229C, strain ROT2, hits give low values
[3] = S. cerevisiae deletion strains, locus YDL101C, strain DUN1, hits give low values
[4] = S. cerevisiae deletion strains, locus YDR150W, strain NUM1, hits give low values
[5] = S. cerevisiae deletion strains, locus YEL061C, strain CIN8, hits give low values
[6] = S. cerevisiae deletion strains, locus YGR078C, strain PAC10, hits give low values
[7] = S. cerevisiae deletion strains, locus YHR030C, strain SLT2, hits give low values
[8] = S. cerevisiae deletion strains, locus YJR043C, strain POL32, hits give low values
[9] = S. cerevisiae deletion strains, locus YJR075W, strain HOC1, hits give low values
[10] = S. cerevisiae deletion strains, locus YLR039C, strain RIC1, hits give low values
[11] = S. cerevisiae deletion strains, locus YLR262C, strain YPT6, hits give low values
[12] = S. cerevisiae deletion strains, locus YMR263W, strain SAP30, hits give low values
[13] = S. cerevisiae deletion strains, locus YNL153C, strain GIM3, hits give low values
[14] = S. cerevisiae deletion strains, locus YNL322C, strain KRE1, hits give low values
[15] = S. cerevisiae deletion strains, locus YOL006C, strain TOP1, hits give low values
[16] = S. cerevisiae deletion strains, locus YPL055C, strain LGE1, hits give low values
[17] = S. cerevisiae deletion strains, locus YPL241C, strain CIN2, hits give low values
[18] = S. cerevisiae strains, strain wild type, hits give low values

Measured: normalized growth

CSc1nc(N)nc(N2CCCCC2)n1
inactive: [1] 1 | [2] 1 | [3] 1 | [4] 0.982 | [5] 1 | [6] 1 | [7] 0.951 | S. cerevisiae deletion strains, locus YHR087W, strain rtc3, hits give low values 1 | [8] 1 | [9] 1 | [10] 1.01 | S. cerevisiae deletion strains, locus YLR058C, strain SHM2 (second series), hits give low values 1.02 | S. cerevisiae deletion strains, locus YLR085C, strain ARP6, hits give low values 0.936 | [11] 1.02 | S. cerevisiae deletion strains, locus YML094W, strain GIM5, hits give low values 0.944 | S. cerevisiae deletion strains, locus YMR219W, strain ESC1, hits give low values 1.01 | [12] 1.02 | [13] 0.99 | S. cerevisiae deletion strains, locus YNL298W, strain CLA4 (second series), hits give low values 1.02 | [14] 1 | S. cerevisiae deletion strains, locus YNR030W, strain Alg12, hits give low values 1.01 | [15] 0.812 | [16] 0.939 | [17] 0.935 | S. cerevisiae deletion strains, locus YPR135W, strain CTF4, hits give low values 0.946 | [18] 1.01

CNC(=O)[C@H]1O[C@@H](n2cnc3c(NCc4ccc(N)cc4)ncnc32)C(O)[C@H]1O (stereo not given in full)
inactive: [1] 0.978 | S. cerevisiae deletion strains, locus YAL040C, strain CLN3, hits give low values 0.991 | S. cerevisiae deletion strains, locus YER002W, strain NOP16, hits give low values 1.02 | [6] 0.986 | S. cerevisiae deletion strains, locus YNL175C, strain NOP13, hits give low values 1.02 | S. cerevisiae deletion strains, locus YNL197C, strain WHI3, hits give low values 1.01 | S. cerevisiae deletion strains, locus YNL224C, strain SQS1, hits give low values 1.02 | S. cerevisiae deletion strains, locus YOR083W, strain WHI5 (second series), hits give low values 0.995

NCC1OC(OC2C(CO)OC(OC3C(O)C(N)CC(N)C3OC3OC(CO)C(O)CC3N)C2O)C(N)C(O)C1OC1OC(CO)C(O)C(O)C1O (stereo not given)
inactive: [1] 0.997 | S. cerevisiae deletion strains, locus YBR021W, strain FUR4, hits give low values 1.17 | [2] 0.999 | S. cerevisiae deletion strains, locus YCL029C, strain bik1, hits give low values 0.977 | S. cerevisiae deletion strains, locus YDL035C, strain GPR1, hits give low values 0.996 | S. cerevisiae deletion strains, locus YDL074C, strain BRE1, hits give low values 0.993 | [3] 0.992 | S. cerevisiae deletion strains, locus YDL134C, strain PPH21, hits give low values 1.01 | S. cerevisiae deletion strains, locus YDL185W, strain tfp1, hits give low values 0.958 | S. cerevisiae deletion strains, locus YDL192W, strain arf1, hits give low values 0.984 | S. cerevisiae deletion strains, locus YDR101C, strain arx1, hits give low values 0.978 | [4] 0.991 | S. cerevisiae deletion strains, locus YDR162C, strain NBP2, hits give low values 0.992 | S. cerevisiae deletion strains, locus YDR318W, strain mcm21, hits give low values 0.997 | S. cerevisiae deletion strains, locus YDR388W, hits give low values 0.998 | S. cerevisiae deletion strains, locus YDR502C, strain sam2, hits give low values 0.988 | [5] 0.995 | S. cerevisiae deletion strains, locus YER110C, hits give low values 0.986 | S. cerevisiae deletion strains, locus YER155C, strain BEM2, hits give low values 0.995 | S. cerevisiae deletion strains, locus YER167W, strain BCK2, hits give low values 0.997 | S. cerevisiae deletion strains, locus YGL078C, strain dbp3, hits give low values 0.997 | S. cerevisiae deletion strains, locus YGL086W, strain mad1, hits give low values 1.01 | S. cerevisiae deletion strains, locus YGL248W, strain PDE1, hits give low values 0.996 | [6] 0.974 | S. cerevisiae deletion strains, locus YGR135W, strain pre9, hits give low values 0.993 | S. cerevisiae deletion strains, locus YGR229C, strain SMI1, hits give low values 0.991 | S. cerevisiae deletion strains, locus YGR252W, strain gcn5, hits give low values 1.18 | [7] 0.993 | S. cerevisiae deletion strains, locus YHR079C, strain IRE1 (second series), hits give low values 0.986 | S. cerevisiae deletion strains, locus YHR094C, strain hxt1, hits give low values 0.975 | S. cerevisiae deletion strains, locus YHR129C, strain ARP1, hits give low values 0.988 | S. cerevisiae deletion strains, locus YHR200W, strain rpn10, hits give low values 0.993 | S. cerevisiae deletion strains, locus YIL066C, strain RNR3, hits give low values 0.987 | S. cerevisiae deletion strains, locus YIL073C, strain SPO22, hits give low values 0.899 | S. cerevisiae deletion strains, locus YIL125W, strain kgd1, hits give low values 0.995 | S. cerevisiae deletion strains, locus YIR030C, strain dcg1, hits give low values 0.988 | S. cerevisiae deletion strains, locus YJL095W, strain BCK1, hits give low values 0.982 | S. cerevisiae deletion strains, locus YJL134W, strain LCB3, hits give low values 0.992 | S. cerevisiae deletion strains, locus YJL168C, strain set2, hits give low values 0.986 | S. cerevisiae deletion strains, locus YJL187C, strain SWE1 (second series), hits give low values 0.988 | [8] 0.992 | [9] 0.98 | S. cerevisiae deletion strains, locus YKL009W, strain mrt4, hits give low values 0.976 | S. cerevisiae deletion strains, locus YKL068W, hits give low values 0.978 | S. cerevisiae deletion strains, locus YKL085W, strain MDH1 (second series), hits give low values 0.983 | S. cerevisiae deletion strains, locus YKL085W, strain MDH1, hits give low values 0.983 | S. cerevisiae deletion strains, locus YKL190W, strain CNB1, hits give low values 0.995 | S. cerevisiae deletion strains, locus YKR001C, strain vps1, hits give low values 0.991 | [10] 0.944 | S. cerevisiae deletion strains, locus YLR058C, strain SHM2, hits give low values 0.999 | S. cerevisiae deletion strains, locus YLR102C, strain apc9, hits give low values 0.997 | [11] 0.916 | S. cerevisiae deletion strains, locus YLR268W, strain sec22, hits give low values 0.962 | S. cerevisiae deletion strains, locus YLR330W, strain CHS5, hits give low values 0.985 | S. cerevisiae deletion strains, locus YLR342W, strain FKS1 (second series), hits give low values 1.07 | S. cerevisiae deletion strains, locus YLR371W, strain rom2, hits give low values 0.986 | S. cerevisiae deletion strains, locus YLR418C, strain cdc73, hits give low values 1 | S. cerevisiae deletion strains, locus YML016C, strain PPZ1, hits give low values 1.01 | S. cerevisiae deletion strains, locus YML032C, strain rad52, hits give low values 0.981 | S. cerevisiae deletion strains, locus YML124C, strain tub3, hits give low values 1.01 | S. cerevisiae deletion strains, locus YMR078C, strain ctf18, hits give low values 0.993 | S. cerevisiae deletion strains, locus YMR223W, strain ubp8, hits give low values 1.03 | [12] 0.985 | S. cerevisiae deletion strains, locus YMR307W, strain GAS1, hits give low values 1.11 | S. cerevisiae deletion strains, locus YNL067W, strain RPL9B, hits give low values 0.976 | S. cerevisiae deletion strains, locus YNL128W, strain TEP1, hits give low values 0.994 | [13] 0.988 | S. cerevisiae deletion strains, locus YNL233W, strain BNI4, hits give low values 1 | S. cerevisiae deletion strains, locus YNL250W, strain rad50, hits give low values 1 | S. cerevisiae deletion strains, locus YNL271C, strain bni1, hits give low values 0.985 | S. cerevisiae deletion strains, locus YNL298W, strain CLA4, hits give low values 0.984 | S. cerevisiae deletion strains, locus YNL307C, strain MCK1, hits give low values 1 | [14] 0.995 | S. cerevisiae deletion strains, locus YNR052C, strain pop2, hits give low values 0.991 | [15] 0.948 | S. cerevisiae deletion strains, locus YOL012C, strain htz1 1.18 | S. cerevisiae deletion strains, locus YOL147C, strain pex11, hits give low values 0.998 | S. cerevisiae deletion strains, locus YOR061W, strain CKA2, hits give low values 0.997 | S. cerevisiae deletion strains, locus YOR069W, strain VPS5, hits give low values 1 | S. cerevisiae deletion strains, locus YOR136W, strain idh2, hits give low values 0.986 | S. cerevisiae deletion strains, locus YOR144C, strain elg1, hits give low values 0.985 | S. cerevisiae deletion strains, locus YOR184W, strain ser1, hits give low values 0.97 | S. cerevisiae deletion strains, locus YOR316C, strain cot1, hits give low values 0.965 | [16] 0.966 | [17] 0.997 | S. cerevisiae deletion strains, locus YPR119W, strain clb2, hits give low values 0.999 | S. cerevisiae deletion strains, locus YPR141C, strain kar3, hits give low values 0.985 | S. cerevisiae deletion strains, locus YPR163C, strain tif3, hits give low values 0.983 | S. cerevisiae deletion strains, locus YPR167C, strain met16, hits give low values 0.981 | S. cerevisiae deletion strains, strain wtn01, hits give low values 0.954 | [18] 1
